Assay [1] deals with RAC-alpha serine/threonine-protein kinase (Homo sapiens) (UniProt P31749). The settings on record: at 0.1 µM.
Assay [2] shares this target. The following applies: at 1 µM.
Assay [3] addresses RAC-beta serine/threonine-protein kinase (Homo sapiens) (UniProt P31751). The following applies: at 0.1 µM.
The target is the same in assay [4]. The following applies: at 1 µM.
For assay [5], the target named is RAC-gamma serine/threonine-protein kinase (Homo sapiens) (UniProt Q9Y243). The following applies: at 0.1 µM.
Assay [6] shares this target. The following applies: at 1 µM.
Assay [7] concerns the target G protein-coupled receptor kinase 6 (Homo sapiens) (UniProt P43250). The following applies: at 0.1 µM.
Assay [8] has the same target. The settings on record: at 1 µM.
The target in assay [9] is T1, Rhodopsin kinase GRK7 (Homo sapiens) (UniProt Q8WTQ7).
T1 sequence (whole entry): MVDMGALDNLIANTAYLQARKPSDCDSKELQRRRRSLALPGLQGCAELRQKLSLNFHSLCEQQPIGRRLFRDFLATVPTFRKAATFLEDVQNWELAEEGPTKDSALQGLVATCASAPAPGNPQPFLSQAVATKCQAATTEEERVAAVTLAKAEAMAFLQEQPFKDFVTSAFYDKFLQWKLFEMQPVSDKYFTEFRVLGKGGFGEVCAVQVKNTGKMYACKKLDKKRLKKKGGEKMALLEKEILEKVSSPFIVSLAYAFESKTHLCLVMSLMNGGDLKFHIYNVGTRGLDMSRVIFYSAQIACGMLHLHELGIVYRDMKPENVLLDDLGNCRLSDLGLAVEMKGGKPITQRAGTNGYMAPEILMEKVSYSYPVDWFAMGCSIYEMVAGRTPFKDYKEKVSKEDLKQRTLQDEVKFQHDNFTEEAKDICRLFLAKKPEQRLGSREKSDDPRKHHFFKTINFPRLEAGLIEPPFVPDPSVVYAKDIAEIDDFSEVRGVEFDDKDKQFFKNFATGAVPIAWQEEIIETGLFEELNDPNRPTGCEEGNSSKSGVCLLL
The settings on record: at 0.1 µM.

The target of assay [10] is T1, Rhodopsin kinase GRK7 (Homo sapiens). The settings on record: at 1 µM.
Assay [11] deals with Serine/threonine-protein kinase MRCK alpha (Homo sapiens) (UniProt Q5VT25). The settings on record: at 0.1 µM.
Assay [12] shares this target. The following applies: at 1 µM.
Assay [13] deals with Serine/threonine-protein kinase MRCK beta (Homo sapiens) (UniProt Q9Y5S2). The settings on record: at 0.1 µM.
Assay [14] has the same target. The settings on record: at 1 µM.
The target of assay [15] is Ribosomal protein S6 kinase alpha-5 (Homo sapiens) (UniProt O75582). The following applies: at 0.1 µM.
Assay [16] shares this target. The settings on record: at 1 µM.
Assay [17] concerns the target Ribosomal protein S6 kinase alpha-4 (Homo sapiens) (UniProt O75676). The following applies: at 0.1 µM.
Assay [18] shares this target. The settings on record: at 1 µM.
Assay [19] addresses Ribosomal protein S6 kinase beta-1 (Homo sapiens) (UniProt P23443). The following applies: at 0.1 µM.
For assay [20] the target is unchanged. The following applies: at 1 µM.

SMILES strings stand for the structures.

Sequence of Serine/threonine-protein kinase MRCK alpha (Homo sapiens) (Q5VT25 whole entry): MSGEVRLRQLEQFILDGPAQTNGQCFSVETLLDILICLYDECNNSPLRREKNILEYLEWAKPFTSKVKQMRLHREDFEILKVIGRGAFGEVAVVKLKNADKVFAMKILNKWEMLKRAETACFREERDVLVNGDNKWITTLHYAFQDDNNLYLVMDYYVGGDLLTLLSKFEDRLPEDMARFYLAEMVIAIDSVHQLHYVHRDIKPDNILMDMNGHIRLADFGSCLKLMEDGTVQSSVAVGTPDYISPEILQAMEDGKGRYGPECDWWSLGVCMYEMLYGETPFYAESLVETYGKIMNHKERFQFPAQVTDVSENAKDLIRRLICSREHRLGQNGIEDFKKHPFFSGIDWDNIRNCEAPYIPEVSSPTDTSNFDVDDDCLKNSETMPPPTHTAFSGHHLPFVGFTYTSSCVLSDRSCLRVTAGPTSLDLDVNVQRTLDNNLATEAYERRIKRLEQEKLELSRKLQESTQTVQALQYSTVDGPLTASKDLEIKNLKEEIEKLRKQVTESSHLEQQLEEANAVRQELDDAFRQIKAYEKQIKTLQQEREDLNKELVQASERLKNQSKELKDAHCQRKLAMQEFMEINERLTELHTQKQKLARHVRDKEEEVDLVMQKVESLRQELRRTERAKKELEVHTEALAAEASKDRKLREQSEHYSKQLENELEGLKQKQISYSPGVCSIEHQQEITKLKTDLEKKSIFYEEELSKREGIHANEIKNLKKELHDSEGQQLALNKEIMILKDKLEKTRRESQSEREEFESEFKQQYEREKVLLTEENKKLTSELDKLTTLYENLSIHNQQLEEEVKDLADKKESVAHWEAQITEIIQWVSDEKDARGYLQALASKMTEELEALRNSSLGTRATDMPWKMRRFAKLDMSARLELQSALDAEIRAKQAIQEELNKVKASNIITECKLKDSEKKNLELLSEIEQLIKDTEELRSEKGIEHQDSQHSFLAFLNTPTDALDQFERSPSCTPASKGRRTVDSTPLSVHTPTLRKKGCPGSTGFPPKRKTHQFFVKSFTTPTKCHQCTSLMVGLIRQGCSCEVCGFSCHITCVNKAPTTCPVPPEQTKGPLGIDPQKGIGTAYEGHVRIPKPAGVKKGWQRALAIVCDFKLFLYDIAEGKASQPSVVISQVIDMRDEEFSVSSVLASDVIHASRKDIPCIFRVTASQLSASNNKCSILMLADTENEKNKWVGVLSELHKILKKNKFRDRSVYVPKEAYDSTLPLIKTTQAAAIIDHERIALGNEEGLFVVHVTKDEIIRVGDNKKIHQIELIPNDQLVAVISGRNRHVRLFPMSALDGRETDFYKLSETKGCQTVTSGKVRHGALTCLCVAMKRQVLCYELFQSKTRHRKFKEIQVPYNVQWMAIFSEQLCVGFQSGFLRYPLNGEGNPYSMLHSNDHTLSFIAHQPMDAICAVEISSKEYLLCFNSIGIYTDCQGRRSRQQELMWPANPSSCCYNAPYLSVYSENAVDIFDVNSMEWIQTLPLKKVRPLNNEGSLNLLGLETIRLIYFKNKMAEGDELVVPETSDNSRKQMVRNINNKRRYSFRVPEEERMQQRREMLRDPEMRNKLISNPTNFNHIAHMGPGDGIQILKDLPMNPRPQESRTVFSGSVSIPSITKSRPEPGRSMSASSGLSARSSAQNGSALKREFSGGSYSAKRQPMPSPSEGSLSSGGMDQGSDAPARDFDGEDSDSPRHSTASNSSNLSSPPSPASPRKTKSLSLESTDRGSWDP
Sequence of RAC-gamma serine/threonine-protein kinase (Homo sapiens) (Q9Y243 whole entry): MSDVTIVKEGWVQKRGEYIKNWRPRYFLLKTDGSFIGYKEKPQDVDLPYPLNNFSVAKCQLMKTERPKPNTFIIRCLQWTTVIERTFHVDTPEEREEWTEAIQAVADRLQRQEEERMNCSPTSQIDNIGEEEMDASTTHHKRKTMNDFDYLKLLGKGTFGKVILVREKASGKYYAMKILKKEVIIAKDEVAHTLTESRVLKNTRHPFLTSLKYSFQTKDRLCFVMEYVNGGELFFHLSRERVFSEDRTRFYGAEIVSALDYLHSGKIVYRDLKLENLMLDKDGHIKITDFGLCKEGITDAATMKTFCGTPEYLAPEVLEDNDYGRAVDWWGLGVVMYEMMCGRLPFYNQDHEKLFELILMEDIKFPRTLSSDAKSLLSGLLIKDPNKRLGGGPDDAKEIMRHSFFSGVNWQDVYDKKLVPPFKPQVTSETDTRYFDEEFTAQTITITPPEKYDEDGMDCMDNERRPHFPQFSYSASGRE
Sequence of Ribosomal protein S6 kinase alpha-4 (Homo sapiens) (O75676 whole entry, looked up): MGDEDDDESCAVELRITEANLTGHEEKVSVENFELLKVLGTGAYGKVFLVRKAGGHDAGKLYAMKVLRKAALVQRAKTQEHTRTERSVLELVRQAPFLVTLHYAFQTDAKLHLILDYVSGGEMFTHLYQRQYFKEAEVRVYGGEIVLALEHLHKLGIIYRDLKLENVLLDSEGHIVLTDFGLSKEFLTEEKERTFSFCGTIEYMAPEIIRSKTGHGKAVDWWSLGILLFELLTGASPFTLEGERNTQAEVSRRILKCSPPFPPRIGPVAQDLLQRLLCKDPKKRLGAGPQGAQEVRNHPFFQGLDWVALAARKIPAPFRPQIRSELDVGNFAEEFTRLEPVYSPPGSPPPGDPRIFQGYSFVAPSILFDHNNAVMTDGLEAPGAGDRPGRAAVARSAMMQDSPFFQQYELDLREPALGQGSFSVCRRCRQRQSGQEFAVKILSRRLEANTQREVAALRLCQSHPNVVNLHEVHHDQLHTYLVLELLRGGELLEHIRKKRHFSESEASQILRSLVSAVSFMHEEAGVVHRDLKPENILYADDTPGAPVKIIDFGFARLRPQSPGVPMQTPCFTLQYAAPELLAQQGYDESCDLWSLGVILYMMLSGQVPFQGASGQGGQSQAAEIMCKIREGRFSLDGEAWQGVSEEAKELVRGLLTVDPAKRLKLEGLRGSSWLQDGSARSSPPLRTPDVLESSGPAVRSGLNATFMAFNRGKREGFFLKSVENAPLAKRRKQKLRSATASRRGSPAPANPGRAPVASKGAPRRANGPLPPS
Sequence of Serine/threonine-protein kinase MRCK beta (Homo sapiens) (Q9Y5S2 whole entry): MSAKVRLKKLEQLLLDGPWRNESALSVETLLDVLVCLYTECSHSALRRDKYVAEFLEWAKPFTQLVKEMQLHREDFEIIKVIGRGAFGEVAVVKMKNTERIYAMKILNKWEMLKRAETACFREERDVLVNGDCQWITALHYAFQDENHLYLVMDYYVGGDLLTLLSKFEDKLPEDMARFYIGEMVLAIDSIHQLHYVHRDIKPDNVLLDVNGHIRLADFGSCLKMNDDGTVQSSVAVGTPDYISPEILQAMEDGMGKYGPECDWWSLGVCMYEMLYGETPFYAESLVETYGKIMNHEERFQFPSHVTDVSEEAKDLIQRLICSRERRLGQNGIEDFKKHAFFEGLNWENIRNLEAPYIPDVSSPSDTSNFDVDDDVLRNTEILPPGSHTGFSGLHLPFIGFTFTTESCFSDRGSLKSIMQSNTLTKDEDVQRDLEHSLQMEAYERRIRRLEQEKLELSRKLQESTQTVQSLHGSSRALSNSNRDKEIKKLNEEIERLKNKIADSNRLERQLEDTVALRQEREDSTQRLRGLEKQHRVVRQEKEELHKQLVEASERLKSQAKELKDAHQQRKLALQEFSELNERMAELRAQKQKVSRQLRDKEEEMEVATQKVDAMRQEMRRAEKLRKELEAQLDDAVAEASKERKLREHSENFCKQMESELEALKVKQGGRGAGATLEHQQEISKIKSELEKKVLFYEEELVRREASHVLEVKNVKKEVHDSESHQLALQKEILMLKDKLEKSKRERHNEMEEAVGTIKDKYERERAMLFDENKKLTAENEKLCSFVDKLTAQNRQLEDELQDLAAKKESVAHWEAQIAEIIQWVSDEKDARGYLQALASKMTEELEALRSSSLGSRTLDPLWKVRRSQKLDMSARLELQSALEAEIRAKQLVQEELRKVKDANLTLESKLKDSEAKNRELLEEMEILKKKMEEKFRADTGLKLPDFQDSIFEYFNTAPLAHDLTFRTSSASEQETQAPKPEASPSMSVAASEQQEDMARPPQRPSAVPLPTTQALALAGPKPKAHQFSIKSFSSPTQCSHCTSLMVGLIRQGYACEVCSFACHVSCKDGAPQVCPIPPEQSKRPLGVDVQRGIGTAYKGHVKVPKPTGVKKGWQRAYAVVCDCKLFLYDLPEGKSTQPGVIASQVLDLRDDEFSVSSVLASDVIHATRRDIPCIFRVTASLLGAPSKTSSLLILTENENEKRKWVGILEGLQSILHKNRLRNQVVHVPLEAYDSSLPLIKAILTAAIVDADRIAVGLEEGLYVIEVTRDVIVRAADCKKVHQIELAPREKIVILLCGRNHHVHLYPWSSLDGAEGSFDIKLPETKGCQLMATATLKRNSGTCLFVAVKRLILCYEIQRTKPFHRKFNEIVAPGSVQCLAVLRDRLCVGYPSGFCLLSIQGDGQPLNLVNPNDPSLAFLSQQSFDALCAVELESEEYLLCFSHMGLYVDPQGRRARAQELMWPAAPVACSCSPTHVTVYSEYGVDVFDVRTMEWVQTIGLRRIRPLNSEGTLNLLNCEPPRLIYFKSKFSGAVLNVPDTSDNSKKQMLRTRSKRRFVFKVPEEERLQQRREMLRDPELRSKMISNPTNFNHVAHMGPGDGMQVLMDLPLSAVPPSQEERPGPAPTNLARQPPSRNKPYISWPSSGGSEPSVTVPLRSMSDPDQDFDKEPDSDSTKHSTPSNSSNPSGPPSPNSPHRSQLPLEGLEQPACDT

In the case of `Nc1ncc(-c2cccc(S(N)(=O)=O)c2)c2scc(-c3ccc(F)c(Cl)c3)c12`, the inhibition (commonly the relative decrease from the control value, in per cent) in assay [1] was 0.6%; in [2], 1.09%; in assay [3], 0.29%; in assay [4], 2.33%; in assay [5], -0.27%; in [6] it was 5.34%. For the same compound, the inhibition in assay [7] was 0.4%; in assay [8], -0.33%; in assay [9], 6.15%; in [10], 6.1%; in [11], -3.16%; in assay [12], 7.9%. The inhibition in assay [13] is 0.86%; in assay [14], 0.71%; in assay [15] it was 2.3%; in assay [16] it was 0.77%; in assay [17] it was 3.08%; in assay [18], 2.86%. Moreover, the inhibition in [19] was determined as 1.63%; in assay [20] it was 0.72%.
In the case of `CCOc1ccc2c(-c3ccnc(Nc4cccc(C(F)(F)F)c4)n3)cnn2n1`, the inhibition was 0.26% in [1]; 0.31% in [2]; 0.57% in [3]; 1.35% in assay [4]; -0.38% in assay [5]; 4.77% in assay [6]. In addition, the inhibition in assay [7] was -2.91%; in assay [8] it was -2.59%; in assay [9], 3.77%; in [10] it was 0.86%; in assay [11], -4.67%; in [12] it was -1.89%. Further, the inhibition in assay [13] is -0.48%; in [14] it was -1.84%; in assay [15] it was 0.66%; in assay [16] it was -1.09%; in assay [17], 1.4%; in assay [18], -0.01%. Further, the inhibition in [19] is 0.31%; in [20] it was -0.17%.
For the compound `CCN1CCC(CC(=O)Nc2n[nH]c3nnc(-c4cccc(F)c4F)cc23)CC1`, the inhibition in assay [1] was 0.38%; in assay [2] it was 0.44%; in [3] it was -1.36%; in assay [4], 0.79%; in [5] it was -0.3%; in assay [6], 3.08%. In addition, the inhibition in assay [7] is 1.19%; in assay [8] it was 2.16%; in [9] it was 6.3%; in [10], 3.7%; in assay [11], -3.37%; in [12], 0.57%. Also, the inhibition in [13] is 0.12%; in assay [14] it was 0.92%; in assay [15] it was 0.93%; in assay [16], -0.87%; in assay [17] it was 2.22%; in assay [18] it was 1.55%. Besides, the inhibition in assay [19] was found to be 0.65%; in [20] it was 0.08%.
As for `CN(C)CCOc1ccc(-c2nc(-c3ccncc3)c(-c3ccc4c(c3)CC/C4=N\O)[nH]2)cc1`, the inhibition in [1] was found to be 0.74%; in assay [2], 0.83%; in [3] it was 1.02%; in [4], 0.67%; in assay [5] it was 1.29%; in assay [6] it was 0.51%. The inhibition was 3.13% in [7]; 2.76% in [8]; 1.71% in assay [9]; 0.18% in assay [10]; -0.58% in assay [11]; 0.77% in [12]. Also, the inhibition in assay [13] amounted to 0.46%; in assay [14] it was 0.41%; in [15], 3.39%; in assay [16], 7.59%; in assay [17], 2.36%; in [18] it was 4.48%. For the same compound, the inhibition in assay [19] amounted to 1.37%; in [20] it was 1.71%.
Regarding `Cc1cccc(Nc2ncc(-c3ccccc3)o2)c1`, the inhibition in [1] came out at 2.47%; in assay [2], 3.09%; in assay [3] it was 2.46%; in [4], 2.97%; in [5], 2.2%; in [6] it was 5.22%. In addition, the inhibition in [7] was 5.33%; in assay [8], 4.72%; in [9], 4.29%; in assay [10] it was 3.7%; in assay [11], 7.36%; in assay [12] it was 8.12%. Also, the inhibition amounted to 0.54% in assay [13]; 4.56% in assay [14]; 2.55% in assay [15]; 6.07% in assay [16]; 1.23% in assay [17]; 8.07% in [18]. For the same compound, the inhibition in assay [19] was found to be 1.43%; in [20] it was 3.89%.
Regarding `COc1ccc2[nH]c3c4[nH]c5ccc(OC)cc5c4c4c(c3c2c1)C(=O)NC4=O`, the inhibition in [1] was determined as 0.56%; in [2], 4.28%; in assay [3], 1.45%; in assay [4] it was 2.54%; in assay [5], 1.39%; in assay [6], 2.7%. For the same compound, the inhibition in assay [7] is 20.2%; in assay [8] it was 41.2%; in assay [9], 22.7%; in [10], 26.6%; in [11], 0.84%; in [12] it was 11.8%. Moreover, the inhibition is -0.86% in assay [13]; 2.96% in assay [14]; 18.7% in assay [15]; 48.4% in assay [16]; 11.8% in [17]; 45.3% in assay [18]. For the same compound, the inhibition in assay [19] is 45.6%; in [20], 83.6%.

Values taken from ChEMBL document CHEMBL1961873, “Compounds: GSK PKIS; Assays: Nanosyn kinase panel” (2012).
